Reference: PubChem BioAssay (NCATS)
Results filed as inconclusive are left out. Entries that show only a call come without a potency. The source made the active and inactive calls. The call rests on the fitted dose curve; in most records, active means well fitted inhibition curve with a large enough effect; inconclusive means small, poorly fitted or top-dose-only effect; inactive means no such curve, though single readings can be large or run the other way.

Experiment: qHTS assay for measurement of the activity of small molecule inhibitors on Zika virus induced Caspase-3 activity in human iPSC derived neural progenitor cells (hNPCs) (AID 1224857); further: nearly all actives have a fitted effect of over 65% in size; further: potency means the concentration at half of the fitted maximal effect
Conditions: hNPCs ZIKV-induced caspase-3/7, Caspase-Glo luminescence, 6 h; series mostly up to 45.7 µM
Procedure, shortened: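 In medium with heparin 2 ug/ml and cyclopamine 2 uM, hNPCs (350 cells/well) received compound for one hour and then Zika virus at 2 FFU/cell; caspase activity was measured by Caspase-Glo 3/7 luminescence 6 h post-infection.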

Question: Which Potency does the source give for `CCOCCn1c(N2CCCN(C)CC2)nc2ccccc21` here?
Answer: inactive

Question: Which Potency does the source give for `O=C(c1ccc(F)cc1)C1CCN(CCn2c(=S)[nH]c3ccccc3c2=O)CC1` here?
Answer: inactive

Question: With `Cc1cccc(C)c1NC(=O)CN1CCCCCC1` as the compound, how does the Potency read?
Answer: inactive

Question: For `CC(C)(Cc1c[nH]c2ccccc12)NCC(O)COc1ccccc1C#N` (centres undefined), which Potency is on record?
Answer: inactive

Question: For `Cc1cc(-c2ccccc2)nnc1NCCN1CCOCC1`, which Potency is on record?
Answer: inactive

Question: With `CCCCNc1ccc(C(=O)OCCOCCOCCOCCOCCOCCOCCOCCOCCOC)cc1` as the compound, how does the Potency read?
Answer: inactive

Question: With `CCCCCCCCCCC[C@@H](C[C@@H]1OC(=O)[C@H]1CCCCCC)OC(=O)[C@H](CC(C)C)NC=O` as the compound, how does the Potency read?
Answer: inactive

Question: Which Potency does the source give for `FC(F)(F)C(F)(F)C(F)(F)C(F)(F)C(F)(F)C(F)(F)C(F)(F)C(F)(F)Br` here?
Answer: inactive

Question: For `CCCCCN=C(N)N/N=C/c1c[nH]c2ccc(OC)cc12`, which Potency is on record?
Answer: inactive

Question: Which Potency does the source give for `CC(=O)Nc1ccc(S(=O)(=O)Nc2ccc([N+](=O)[O-])cc2)cc1` here?
Answer: inactive

Question: With `CCCCCCCCCCCCCCCC(=O)O` as the compound, how does the Potency read?
Answer: inactive

Question: With `O=S(=O)(O)c1ccc(O)cc1` as the compound, how does the Potency read?
Answer: inactive

Question: Which Potency does the source give for `CO[C@]12C[C@@H](COC(=O)c3cncc(Br)c3)CN(C)[C@@H]1Cc1cn(C)c3cccc2c13` here?
Answer: inactive

Question: With `CCN(CC)CCNC(=O)c1cc(Br)c(N)cc1OC` as the compound, how does the Potency read?
Answer: inactive

Question: For `Oc1c(Cl)cc(Cl)c(Cl)c1Cc1c(O)c(Cl)cc(Cl)c1Cl`, which Potency is on record?
Answer: inactive

Question: For `C[C@H]1O[C@@H](O[C@H]2CC[C@@]3(C)[C@H](CC[C@@H]4[C@@H]3C[C@@H](O)[C@]3(C)[C@@H](C5=CC(=O)OC5)CC[C@]43O)C2)C[C@H](O)[C@@H]1O[C@H]1C[C@H](O)[C@H](O[C@H]2C[C@H](O)[C@H](O[C@@H]3O[C@H](CO)[C@@H](O)[C@H](O)[C@H]3O)[C@@H](C)O2)[C@@H](C)O1`, which Potency is on record?
Answer: inactive

Question: For `NC(N)=NCc1cccc(I)c1`, which Potency is on record?
Answer: inactive

Question: With `CCN(CC)CCOc1ccc2c(c1)C(=O)c1cc(OCCN(CC)CC)ccc1-2` as the compound, how does the Potency read?
Answer: inactive

Question: Which Potency does the source give for `NC(N)=NN=C(/C=C/c1ccc([N+](=O)[O-])o1)/C=C/c1ccc([N+](=O)[O-])o1` here?
Answer: 31.6 µM (active)

Question: With `C/C=C/c1ccc(O)c(OC)c1` as the compound, how does the Potency read?
Answer: inactive

Question: With `CC(C)NCC(O)c1ccc2ccccc2c1` (centres undefined) as the compound, how does the Potency read?
Answer: inactive

Question: With `C=C[C@@]1(C)CC(=O)[C@]2(O)[C@@]3(C)[C@@H](O)CCC(C)(C)[C@@H]3[C@H](O)[C@H](OC(C)=O)[C@@]2(C)O1` as the compound, how does the Potency read?
Answer: inactive

Question: For `CCN1CCN(C(=O)N[C@@H](C(=O)N[C@@H]2C(=O)N3C(C(=O)O)=C(CSc4nnnn4C)CS[C@H]23)c2ccc(O)cc2)C(=O)C1=O`, which Potency is on record?
Answer: inactive

Question: For `C[C@]12CCC(=O)C=C1C=C[C@@H]1[C@@H]2CC[C@@]2(C)[C@H]1CC[C@@]21CCC(=O)O1`, which Potency is on record?
Answer: inactive

Question: For `CCc1nn(CCCN2CCN(c3cccc(Cl)c3)CC2)c(=O)n1CCOc1ccccc1`, which Potency is on record?
Answer: inactive

Question: Which Potency does the source give for `CC(=O)O[C@]1(C(C)=O)CC[C@H]2[C@@H]3C=C(Cl)C4=CC(=O)CC[C@]4(C)[C@H]3CC[C@@]21C` here?
Answer: inactive

Question: With `CC(=C(CCOC(=O)C(C)C)SSC(CCOC(=O)C(C)C)=C(C)N(C=O)Cc1cnc(C)nc1N)N(C=O)Cc1cnc(C)nc1N` as the compound, how does the Potency read?
Answer: 11.2 µM (active)

Question: With `CCCCN1C[C@H](O)[C@@H](O)[C@H](O)[C@H]1CO` as the compound, how does the Potency read?
Answer: inactive

Question: For `C#C[C@]1(OC(C)=O)CC[C@H]2[C@@H]3CCC4=C/C(=N/O)CC[C@@H]4[C@H]3CC[C@@]21CC`, which Potency is on record?
Answer: inactive

Question: Which Potency does the source give for `COc1ccc(S(=O)(=O)N2c3ccc(Cl)cc3[C@@](O)(c3ccccc3Cl)[C@H]2C(=O)N2CCC[C@@H]2C(N)=O)cc1OC` here?
Answer: inactive

Question: For `O=C(CN1CCN(Cc2ccc3c(c2)OCO3)CC1)N1c2ccccc2Sc2ccccc21`, which Potency is on record?
Answer: inactive

Question: Which Potency does the source give for `CC[N+](C)(CC)CCOC(=O)C(O)(c1ccccc1)C1CCCCC1` (centres undefined) here?
Answer: inactive

Question: For `CC(C)(C)NC[C@H](O)COc1nsnc1N1CCOCC1`, which Potency is on record?
Answer: inactive

Question: For `CN1CCc2cccc3c2[C@H]1Cc1ccc(O)c(O)c1-3`, which Potency is on record?
Answer: inactive

Question: With `CN1CCN(C2=Nc3ccccc3Sc3ccc(Cl)cc32)CC1` as the compound, how does the Potency read?
Answer: inactive

Question: Which Potency does the source give for `Cl/C(=C\n1cncn1)c1ccc(Cl)cc1Cl` here?
Answer: inactive

Question: Which Potency does the source give for `CCOC(=O)[C@H](CCc1ccccc1)N[C@@H](C)C(=O)N1[C@H](C(=O)O)C[C@H]2CCCC[C@@H]21` here?
Answer: inactive

Experiment: qHTS assay for measurement of the activity of small molecule inhibitors on Zika virus induced Caspase-3 activity in human astrocytoma cells (AID 1224859)
Conditions: SNB-19 ZIKV-induced caspase-3/7, luminescence, 6 h; series mostly up to 45.7 µM
Procedure, shortened: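 A cell-based luminescent caspase-3/7 assay used SNB-19 cells infected with ZIKV (2 FFU/cell) for 6 h following 1 h compound pretreatment.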

Question: Which outcome does the source give for `CCOCCn1c(N2CCCN(C)CC2)nc2ccccc21` here?
Answer: inactive

Question: For `O=C(c1ccc(F)cc1)C1CCN(CCn2c(=S)[nH]c3ccccc3c2=O)CC1`, which outcome is on record?
Answer: inactive

Question: For `Cc1cccc(C)c1NC(=O)CN1CCCCCC1`, which outcome is on record?
Answer: inactive

Question: With `CC(C)(Cc1c[nH]c2ccccc12)NCC(O)COc1ccccc1C#N` (centres undefined) as the compound, how does the outcome read?
Answer: inactive

Question: With `Cc1cc(-c2ccccc2)nnc1NCCN1CCOCC1` as the compound, how does the outcome read?
Answer: inactive

Question: Which outcome does the source give for `CCCCNc1ccc(C(=O)OCCOCCOCCOCCOCCOCCOCCOCCOCCOC)cc1` here?
Answer: inactive

Question: With `CCCCCCCCCCC[C@@H](C[C@@H]1OC(=O)[C@H]1CCCCCC)OC(=O)[C@H](CC(C)C)NC=O` as the compound, how does the outcome read?
Answer: inactive

Question: Which outcome does the source give for `FC(F)(F)C(F)(F)C(F)(F)C(F)(F)C(F)(F)C(F)(F)C(F)(F)C(F)(F)Br` here?
Answer: inactive

Question: For `CCCCCN=C(N)N/N=C/c1c[nH]c2ccc(OC)cc12`, which outcome is on record?
Answer: inactive

Question: Which outcome does the source give for `CC(=O)Nc1ccc(S(=O)(=O)Nc2ccc([N+](=O)[O-])cc2)cc1` here?
Answer: inactive

Question: With `CCCCCCCCCCCCCCCC(=O)O` as the compound, how does the outcome read?
Answer: inactive

Question: With `O=S(=O)(O)c1ccc(O)cc1` as the compound, how does the outcome read?
Answer: inactive

Question: With `CO[C@]12C[C@@H](COC(=O)c3cncc(Br)c3)CN(C)[C@@H]1Cc1cn(C)c3cccc2c13` as the compound, how does the outcome read?
Answer: inactive

Question: Which outcome does the source give for `CCN(CC)CCNC(=O)c1cc(Br)c(N)cc1OC` here?
Answer: inactive

Question: Which outcome does the source give for `Oc1c(Cl)cc(Cl)c(Cl)c1Cc1c(O)c(Cl)cc(Cl)c1Cl` here?
Answer: inactive

Question: Which outcome does the source give for `C[C@H]1O[C@@H](O[C@H]2CC[C@@]3(C)[C@H](CC[C@@H]4[C@@H]3C[C@@H](O)[C@]3(C)[C@@H](C5=CC(=O)OC5)CC[C@]43O)C2)C[C@H](O)[C@@H]1O[C@H]1C[C@H](O)[C@H](O[C@H]2C[C@H](O)[C@H](O[C@@H]3O[C@H](CO)[C@@H](O)[C@H](O)[C@H]3O)[C@@H](C)O2)[C@@H](C)O1` here?
Answer: inactive

Question: With `NC(N)=NCc1cccc(I)c1` as the compound, how does the outcome read?
Answer: inactive

Question: With `CCN(CC)CCOc1ccc2c(c1)C(=O)c1cc(OCCN(CC)CC)ccc1-2` as the compound, how does the outcome read?
Answer: inactive

Question: Which outcome does the source give for `NC(N)=NN=C(/C=C/c1ccc([N+](=O)[O-])o1)/C=C/c1ccc([N+](=O)[O-])o1` here?
Answer: inactive

Question: For `C/C=C/c1ccc(O)c(OC)c1`, which outcome is on record?
Answer: inactive

Question: With `CC(C)NCC(O)c1ccc2ccccc2c1` (centres undefined) as the compound, how does the outcome read?
Answer: inactive

Question: For `C=C[C@@]1(C)CC(=O)[C@]2(O)[C@@]3(C)[C@@H](O)CCC(C)(C)[C@@H]3[C@H](O)[C@H](OC(C)=O)[C@@]2(C)O1`, which outcome is on record?
Answer: inactive

Question: For `CCN1CCN(C(=O)N[C@@H](C(=O)N[C@@H]2C(=O)N3C(C(=O)O)=C(CSc4nnnn4C)CS[C@H]23)c2ccc(O)cc2)C(=O)C1=O`, which outcome is on record?
Answer: inactive

Question: With `C[C@]12CCC(=O)C=C1C=C[C@@H]1[C@@H]2CC[C@@]2(C)[C@H]1CC[C@@]21CCC(=O)O1` as the compound, how does the outcome read?
Answer: inactive

Question: With `CCc1nn(CCCN2CCN(c3cccc(Cl)c3)CC2)c(=O)n1CCOc1ccccc1` as the compound, how does the outcome read?
Answer: inactive

Question: Which outcome does the source give for `CC(=O)O[C@]1(C(C)=O)CC[C@H]2[C@@H]3C=C(Cl)C4=CC(=O)CC[C@]4(C)[C@H]3CC[C@@]21C` here?
Answer: inactive

Question: Which outcome does the source give for `CC(=C(CCOC(=O)C(C)C)SSC(CCOC(=O)C(C)C)=C(C)N(C=O)Cc1cnc(C)nc1N)N(C=O)Cc1cnc(C)nc1N` here?
Answer: inactive

Question: With `CCCCN1C[C@H](O)[C@@H](O)[C@H](O)[C@H]1CO` as the compound, how does the outcome read?
Answer: inactive

Question: Which outcome does the source give for `C#C[C@]1(OC(C)=O)CC[C@H]2[C@@H]3CCC4=C/C(=N/O)CC[C@@H]4[C@H]3CC[C@@]21CC` here?
Answer: inactive

Question: For `COc1ccc(S(=O)(=O)N2c3ccc(Cl)cc3[C@@](O)(c3ccccc3Cl)[C@H]2C(=O)N2CCC[C@@H]2C(N)=O)cc1OC`, which outcome is on record?
Answer: inactive

Question: For `O=C(CN1CCN(Cc2ccc3c(c2)OCO3)CC1)N1c2ccccc2Sc2ccccc21`, which outcome is on record?
Answer: inactive

Question: With `CC[N+](C)(CC)CCOC(=O)C(O)(c1ccccc1)C1CCCCC1` (centres undefined) as the compound, how does the outcome read?
Answer: inactive

Question: Which outcome does the source give for `CC(C)(C)NC[C@H](O)COc1nsnc1N1CCOCC1` here?
Answer: inactive

Question: Which outcome does the source give for `CN1CCc2cccc3c2[C@H]1Cc1ccc(O)c(O)c1-3` here?
Answer: inactive

Question: Which outcome does the source give for `CN1CCN(C2=Nc3ccccc3Sc3ccc(Cl)cc32)CC1` here?
Answer: inactive

Question: For `Cl/C(=C\n1cncn1)c1ccc(Cl)cc1Cl`, which outcome is on record?
Answer: inactive

Question: With `CCOC(=O)[C@H](CCc1ccccc1)N[C@@H](C)C(=O)N1[C@H](C(=O)O)C[C@H]2CCCC[C@@H]21` as the compound, how does the outcome read?
Answer: inactive
